Source: PubChem BioAssay (National Center for Advancing Translational Sciences (NCATS))
Shiga toxin inh: blocks Shiga toxin action in Vero cells | inhibition, % at 38.7 µM | Vero cells, Shiga toxin protein synthesis inhibition reporter | actives 9.2% (n = 290,000); in the data active means inhibition mostly above about 28%, no sharp cut-off; inactive means mostly below about 43%; further: 0% is about no effect
Cycloheximide cs: affects cycloheximide protein synthesis inhibition readout, counter-screen. max response, %. actives 12% (n = 300,000). cell reporter, cycloheximide protein synthesis inhibition counterscreen; in the data active means max response mostly above about 13%, no sharp cut-off; inactive means mostly below about 14%; further: read at 38.3 µM for the half of the compounds with a filed dose; 0% is about no effect
Marburg entry inh: inhibitors of Marburg virus binding or cell entry; Marburg virus pseudotyped entry inhibition, cell reporter; Potency, µM (series often up to 37.8 µM), for the others: at the top dose activity change, negative = inhibition, hits mostly inhibitors; actives 1.8% (n = 300,000); AID 540276; calls by dose curve; tested in HEK293 cells; further: potency means the concentration at half of the fitted maximal effect; on the % scale 0 is the no-effect control and ±100 the full control effect
Lassa entry inh: Lassa virus entry inhibition; actives 1.2% (n = 300,000); Potency, µM (series often up to 37.9 µM), without a hit: top-dose activity change, negative = inhibition, most hits filed as inhibitors; AID 540256; Lassa virus pseudotype entry inhibition, cell reporter; calls by dose curve; tested in HEK293 cells; further: potency means the concentration at half of the fitted maximal effect; on the % scale 0 is the no-effect control and ±100 the full control effect; nearly all actives have a fitted effect of over 50% in size
FMDV inh: foot and mouth disease virus antiviral activity; actives 1.2% (n = 410,000); FMDV antiviral cell-based qHTS; Potency, µM (series often up to 57.9 µM), without a hit: top-dose activity change, negative = inhibition, hits mostly inhibitors; calls by dose curve; tested in HEK293T cells; further: read-out not given here; potency means the concentration at half of the fitted maximal effect; on the % scale 0 is the no-effect control and ±100 the full control effect; nearly all actives have a fitted effect of over 45% in size
HCV inh: HCV inhibition; Potency, µM (highest dose often 41.8 µM), for inactives: at the top dose activity change, negative = inhibition, most hits filed as inhibitors; Huh7.5.1 HCVcc-Cre infection, luciferase reporter, 44 h; actives 3.4% (n = 340,000); active means well fitted inhibition curve with a large enough effect; inconclusive means small, poorly fitted or top-dose-only effect, or another doubt; inactive means no such curve, though single readings can be large or run the other way; further: potency means the concentration at half of the fitted maximal effect; on the % scale 0 is the no-effect control and ±100 the full control effect
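A cell-based infection assay in which seeded cells (1,000 per well) receive test compound after 4 h, are inoculated with HCVcc-Cre at approximately 0.5 moi, and are incubated 44 h before luminescence detection.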
Numbers without * were called inactive; ? = inconclusive; . = no result shown; + = active, no number; ! = not active in a repeat; [ ] = remark or other dose. Rows were chosen to be rich in hits. Some 13% of all compounds tested hit in one or more screens of this group.

SMILES	Shiga toxin inh	Cycloheximide cs	Marburg entry inh	Lassa entry inh	FMDV inh	HCV inh
CCOc1ccc(-n2c(=O)[nH]cc(C(=O)Nc3ccc(OC)c(OC)c3)c2=O)cc1	-13	-5	8%[46.1 µM]	?	-8%	28%
CCOC(=O)/C(C#N)=C(/C)c1ccc(OC)cc1	-2	6	-7%[46.1 µM]	1%	0%	32µM*
CCOc1ccc(NC(=O)CSCC(=O)O)cc1	-16	13	13%	3%	-5%	11%
Cc1cccc(C(=O)OCC(=O)N2CCc3ccccc3C2)c1O	.	.	?	7%	40%	-2%
Cc1cc(C)c(Nc2ncccc2C(=O)O)c(C)c1	-19	-2	2%[46.1 µM]	0%	4%	6%
CS(=O)(=O)Nc1ccc([N+](=O)[O-])cc1Oc1ccccc1	-6	-3	?	0.016µM*!	?	3%[8.37 µM]
COc1ccc(CCNC(=O)CSc2nc(C)cs2)cc1	-6	-4	?	0%	-10%	-19%
Cc1ccc(S(=O)(=O)N2CCC(=O)N(C(COC(=O)Nc3ccccc3)Cc3ccccc3)CC2)cc1 (stereo unspecified)	21	11	?	?	-11%	?
Nc1ccc2c(c1)C/C(=C/c1ccco1)C2=O	123*	56*	?	1%	-7%	?
NC(=S)N/N=C/c1ccc(-c2ccc(SC(F)F)cc2)o1	41*	38*	?	?	-18%	?
CCOC(=O)c1c(C)[nH]c(C=Nc2ccc(OC)cc2)c1O	84*	20*	1%	?	1%	7%
O=C(NCc1csc(-c2cccs2)n1)c1ccccc1	38*	32*	.	.	51%	-21%
O=C(CSCc1c(Cl)cccc1Cl)Nc1ccc2c(c1)OCCO2	76*	59*	6%	5%	-13%	?
Cc1ccc(N2CCN(/N=C/c3cccnc3)CC2)cc1	7	8	9%[46.1 µM]	-5%[46.1 µM]	-15%	-1%
O=C1c2ccccc2CCC1C(O)c1ccccn1 (stereo unspecified)	46	39*	12%	14%	40%	11%
CC(=O)c1ccc(COC(=O)c2ccccc2NC(=O)C(C)C)cc1	17	-1	.	.	.	.
COc1cc(/C=N/Nc2cccc(C)c2)ccc1OC(=O)c1ccco1	20	39*	0%	-1%	70%	1%
O=C(Nc1cccc(-c2cn3c(n2)SCC3)c1)c1ccc2c(c1)OCO2	116*	31	?	-4%	-5%	-27%
CCCN1CCC(=O)N(C(CSc2ccc(Br)cc2)Cc2ccccc2)CC1 (stereo unspecified)	-10	-5	.	.	.	.
Cc1ccc2[nH]cc(C(=O)NCc3cccs3)c(=O)c2c1	-5	10	-19%	?	.	10µM*
CC1(C)CC(=O)c2cc(NC(=O)c3ccccc3)c(=O)oc2C1	55*	27*	14%	?	83%	13%
Cc1ccc(SCC(=O)NC2CC2)cc1	6	15	.	.	18%	8%
CN(C)S(=O)(=O)c1ccc(NC(=O)N2CCN(c3cccc(C(F)(F)F)c3)CC2)cc1	15	4	?	?	28µM*	11µM*
COc1ccc2[nH]c(=O)c(CN(Cc3ccccc3)Cc3nnnn3CC3CCCO3)cc2c1 (stereo unspecified)	-10	0	-2%	-4%	.	-1%
COc1ccccc1NC(=O)C(=O)N(c1cccnc1)C(C(=O)NC(C)(C)C)c1ccccc1F (stereo unspecified)	-6	-2	.	.	39%	7%
SMILES	Shiga toxin inh	Cycloheximide cs	Marburg entry inh	Lassa entry inh	FMDV inh	HCV inh
O=C(N/N=C/c1ccc(O)cc1)c1csc2ccccc12	17	16	?	?	-15%	3%
NC(=S)Nc1cccc2cc3ccccc3cc12	78*	43*	12%	23%	54%	?
O=C(/C=C/c1ccc(Br)cc1)NC1CCCCCC1	62*	17*	11%	?	40%	2%
Clc1ccc2nc(C3CCN(Cc4ccccc4)CC3)[nH]c2c1	-8	-3	?	?	-9%	?
Fc1ccc(Nc2ccnc(Nc3ccc(F)cc3)n2)cc1	+	72*	8%	1%	13%	?
Cc1cccc(COc2ccccc2C(=O)N(C)CC(=O)Nc2cccc(F)c2)c1	.	.	.	.	-1%	?
O=C(C1CCN(S(=O)(=O)N2CCOCC2)CC1)N1CCN(c2ccc(F)cc2)CC1	-2	-1	-39%[46.1 µM]	1%[46.1 µM]	-2%	?
CCOc1ccc(CCNC(=O)COC(=O)/C=C/c2ccccc2OC)cc1OCC	.	.	3%	-3%	-1%	?
c1ccc2sc(-c3ccc4c(c3)OCO4)nc2c1	52*	34*	?	9.2µM*	-76%	?
Cc1cc(/C=C(/C#N)C(=O)Nc2ccccc2)c(C)n1-c1cccnc1	51	43*	-12%	?	-28%	?
COc1cc(NC(=O)C2=C(N3CCOCC3)/C(=C\c3ccc(Cl)cc3Cl)CC2)cc(OC)c1OC	-13	-4	?	?	14µM*	?
CCc1ccn2cc(-c3ccc4c(c3)OCO4)nc2c1	-24	5	?	0.89µM*	8.9µM*	?
Cc1ccc(NC(=O)c2cncc(Br)c2)c([N+](=O)[O-])c1	77*	11*	?	?	27%	4%
COC(=O)/N=C(/Cc1ccc(OC)cc1)c1ccc(OC)cc1	56*	18*	19%[46.1 µM]	27%	11%	12%
O=C1NCCN1CCNc1nc(NCC2CC2)nc2cc(-c3ccccc3)sc12	.	.	.	.	-16%	.
CCCCOc1ccc(CNC(=O)CN2C(=O)CCn3nc(-c4cn(C)c5ccccc45)cc32)cc1	.	.	.	?	-21%	.
CCOc1ccc(NC(=O)CN(C)C(=O)c2ccccc2OCc2cccc(C)c2)cc1OCC	.	.	?	?	-24%	10µM*
CN(C)CCN(C(=O)COc1ccc(Cl)cc1)c1nc2cc3c(cc2s1)OCO3	-2	22*	8%[46.1 µM]	19%[46.1 µM]	-1%	7%
CC(C)(C)NC(=O)COC(=O)c1ccc(O)cc1	19	17*	?	9%	19%	-19%
CCCCn1c(N)c(N(CCOC)C(=O)CN(C)S(=O)(=O)c2ccc(F)cc2)c(=O)[nH]c1=O	.	.	8%	6%	-4%	39%
CCc1ccc(/C=C/C(=O)c2c(C)cc(C)[nH]c2=O)cc1	-5	1	?	?	28µM*	?
CSc1ccc(S(=O)(=O)Nc2ccc3c(c2)NC(=O)CC3)cc1	-14	-1	-26%[46.1 µM]	-13%	0%	-25%
C=CCO/N=C(/C)c1ccc(Oc2cnccn2)cc1	47*	27*	1%[46.1 µM]	-1%	28%	-6%
Cc1ccccc1/C=C\c1nc2ccccc2c(=O)[nH]1	89*	46*	?	?	25%	10µM*
